Each structure is given as a SMILES string. The campaign covered roughly 52,000 compounds. About 4,300 (8.3%) were called active. Cut-off read from the data, not from the text of the source: active = survival mostly below about 52% (no sharp cut-off); inactive = mostly above about 56%. What follows is part of a selection rich in actives, with near analogues and random picks from the rest.

The assay concerns DeltatarO mutant. The assay can be described thus: S. aureus survival, RN4220 and DeltatarO strains – OD600, teichoic acid synthesis inhibitors, primary screen (AID 463173). To be noted: S. aureus RN4220 wild type/DeltatarO growth, OD600, 18 h, hits give low values, screened at 18.75 µg/mL (by protocol).
`O=c1[nH]c2ccc(S(=O)(=O)Nc3cc(Cl)ccc3O)cc2o1`: the survival was 86% (inactive).

Take `O=C(CSCc1ccc(F)cc1)N1CCN(c2ccccc2F)CC1`: the survival was 102% (inactive).

For `COc1cccc(CNC(=O)C2CCN(c3nc4ccc(Cl)cc4[nH]3)CC2)c1`, the survival is 101% (inactive).

On to `O=C(Nc1nnc(S(=O)(=O)N2CCCC2)s1)c1ccccc1F`, for which the survival is 28% (active).

For `CCOc1ccccc1N1CC(c2nc3ccccc3n2CCCOc2ccccc2OC)CC1=O` (configuration not stated), the survival was 76% (inactive).

As for `CCOC(=O)/C(C#N)=C\c1ccc(Br)s1`, the survival is 93% (inactive).

For `Cc1cc2ccccc2n1CCNC(=O)c1ccc(Br)cc1`, the survival was 58% (inactive).

Regarding `Cc1cc(C)cc(NC(=O)c2oc3ccc4c(c3c2C)C(=O)CC(C)(C)O4)c1`, the survival is 89% (inactive).

Consider `Cc1ccc(CNC(=O)c2cc3ccc4cccnc4c3[nH]2)cc1`, for which the survival was 32% (active).

Regarding `CCS(=O)(=O)N1CCc2cc(C(=O)Nc3cc(Cl)ccc3C)ccc21`, the survival was 72% (inactive).

For `Cc1ccc(-c2nc3ccccc3o2)cc1NC(=O)Cc1ccc(Cl)cc1`, the survival is 73% (inactive).

As to `Cc1ccc(CN2CCCn3nc(C(=O)NCc4ccc(N(C)C)cc4)cc3C2=O)cc1`, the survival was 80% (inactive).

In the case of `O=C(CSc1nnc(-c2cccs2)o1)Oc1ccccc1Cl`, the survival is 81% (inactive).

As for `OC1(C#Cc2ccccc2)CCCCC1`, the survival is 104% (inactive).

For the compound `COc1ccc(CNC(=O)c2cc3c(=O)oc4ccc(C)cc4c3s2)c(OC)c1`, the survival was 86% (inactive).

For the compound `Cc1ccc(C)c(-n2nnc(C(=O)Nc3ccc(Br)cc3)c2C)c1`, the survival is 18% (active).

On to `CCc1c(C)nc2cc(-c3ccccc3)[nH]n2c1=O`, for which the survival is 73% (inactive).

As to `CNS(=O)(=O)c1cn(CC(=O)N2CCN(c3ccc(C(C)=O)cc3)CC2)cc1S(=O)(=O)NC`, the survival was 37% (active).

As for `Cc1cccc(NC(=O)C2CCCN(S(=O)(=O)c3ccc4c(c3)CCCC(=O)N4)C2)c1` (configuration not stated), the survival was 95% (inactive).

As to `Cc1ccc(-n2ncc3c(NCCc4ccccc4)ncnc32)cc1`, the survival is 87% (inactive).

For `CC(=O)c1ccc(NC(=O)C2CCC(CNS(=O)(=O)c3ccc4c(c3)CCCC(=O)N4)CC2)cc1` (configuration not stated), the survival is 73% (inactive).

As for `CC1CC(C(F)F)n2nc(C(=O)Nc3sc4c(c3C#N)CCC(C(C)(C)C)C4)nc2N1` (configuration not stated), the survival was 103% (inactive).

On to `CCC(C)NC(=O)c1cc(-c2cccc(OC)c2)on1` (configuration not stated), for which the survival is 32% (active).

On to `CN1C(C(=O)c2ccccc2)=C(OC(=O)c2ccc(Br)cc2)c2ccccc2S1(=O)=O`, for which the survival was 123% (inactive).

Regarding `Cc1ccc(NC(=O)Cn2ncn3c(cc4ccccc43)c2=O)cc1F`, the survival is 84% (inactive).

On to `Cc1ccc(CC(=O)Nc2c(C(=O)N3CCN(c4ccccc4F)CC3)oc3ccccc23)cc1`, for which the survival is 74% (inactive).

On to `CCN(CC)C(=O)Cn1c(=O)n(-c2ccc(OC)cc2OC)c(=O)c2c(C)c(C(=O)N(CC)CC)sc21`, for which the survival was 89% (inactive).

`CCOC(=O)c1sc2ccccc2c1S(=O)(=O)Nc1ccc(N(C)C)cc1`: the survival was 126% (inactive).

As to `O=C(CSc1nnc(CNC(=O)c2c(F)cccc2Cl)o1)Nc1cccc(F)c1`, the survival was 82% (inactive).

With `CCOC(=O)c1[nH]cnc1C(=O)Nc1ccc(F)cc1`, the survival is 64% (inactive).

On to `COc1ccc(CCCN=C(N)N)cc1Cl`, for which the survival was 105% (inactive).

In the case of `Cc1noc(-c2ccc(-c3noc(-c4cccc(F)c4)n3)cc2)n1`, the survival was 76% (inactive).

Consider `O=C(/C=C/c1ccccc1)Nc1cc(-c2nc3cc(Cl)ccc3o2)ccc1Cl`, for which the survival was 46% (active).

For `COc1ccc(Nc2nc(Nc3ccc(OC)cc3OC)nc(N3CCOCC3)n2)c(OC)c1`, the survival is 14% (active).

`COc1ccc(OC)c(C2CC(=O)Nc3c2c(=O)[nH]c2nc4ccccc4n32)c1` (configuration not stated): the survival is 164% (inactive).

For the compound `CCc1ccc2oc(-c3cccc(NC(=O)COc4ccccc4Cl)c3)nc2c1`, the survival is 57% (inactive).

As to `Cc1ccc(C(=O)c2cn(Cc3cccc(C)c3)c3nc(C)ccc3c2=O)cc1`, the survival was 54% (inactive).

Regarding `Cn1c(C(O)c2ccccc2)n[nH]c1=S` (configuration not stated), the survival was 93% (inactive).

In the case of `CNS(=O)(=O)c1cn(CC(=O)Nc2cccc(C(F)(F)F)c2)cc1S(=O)(=O)NC`, the survival was 107% (inactive).

As to `COc1ccc(CNC(=O)C2CCCN(C(=O)c3cnn(-c4ccc(F)cc4)c3-n3cccc3)C2)cc1` (configuration not stated), the survival was 86% (inactive).

For the compound `Cc1ccc(CNC(=O)NCc2noc3ccc(C)cc23)cc1`, the survival was 47% (inactive).

`CCN(CC)C(=O)c1sc2c(c1C)c(=O)n(-c1ccc(Cl)c(Cl)c1)c(=O)n2CC(=O)Nc1cccc(OC)c1`: the survival is 70% (inactive).

As for `COc1ccc(CNS(=O)(=O)c2cnc(N)nc2)c(OC)c1`, the survival was 83% (inactive).

With `Cc1ccc(-c2nnc(Nc3cccc(O)c3)c3ccccc23)cc1S(=O)(=O)N1CCCCC1`, the survival was 60% (inactive).

`COc1ccc(-c2nc3ccccc3o2)cc1NC(=O)COc1c(C)cc(Cl)cc1Cl`: the survival is 67% (inactive).

On to `CCCn1cc(S(=O)(=O)c2ccc(C)c(C)c2)c(=O)c2cc(F)c(N3CCC(C)CC3)cc21`, for which the survival is 67% (inactive).

In the case of `COC(=O)CN1C(=O)CSc2ccc(S(=O)(=O)Nc3ccccc3)cc21`, the survival was 91% (inactive).

Consider `CC(C)c1ccc(CN(C(=O)c2cc3ccccc3oc2=O)C2CCS(=O)(=O)C2)cc1` (configuration not stated), for which the survival is 51% (inactive).

As to `CCCC(CCC)C(=O)Nc1nnc2n1CCS2`, the survival was 82% (inactive).

With `Cc1ccc(OCCn2cc(C(=O)c3ccco3)c3ccccc32)cc1C`, the survival is 27% (active).

Take `Cc1cc(C)n2nc(NCc3ccccc3Cl)nc2n1`: the survival is 90% (inactive).

With `Cc1ccc(CNC(=O)c2nc(S(=O)(=O)Cc3ccc(C)cc3)ncc2Cl)cc1`, the survival was 41% (active).

Turning to `Cc1cccc(CNC(=O)Cn2ccc3cc(S(=O)(=O)N4CCC(C)CC4)ccc32)c1`, the survival is 76% (inactive).

As to `COc1ccc(CNc2nc(-c3ccc(OC)c(OC)c3)cc(C(F)(F)F)n2)cc1`, the survival was 11% (active).

Take `COc1ccccc1NC(=O)C(C#N)Cc1cc2cc(C)cc(C)c2[nH]c1=O` (configuration not stated): the survival is 98% (inactive).

As for `COc1ccccc1/C=C/c1nc(C#N)c(NCc2ccccc2)o1`, the survival is 83% (inactive).

For the compound `COc1ccc(Cl)cc1NC(=O)c1c(NCc2ccc(C)o2)sc2c1CCC(C)C2` (configuration not stated), the survival was 81% (inactive).

For `CCC(CO)Nc1ncnc2c1cnn2-c1ccc(C)cc1` (configuration not stated), the survival is -5% (active).

`Cc1ccc(-n2c(=O)c3c(C)c(C)sc3n(Cc3ccc(F)cc3Cl)c2=O)cc1C`: the survival is 38% (active).

As to `COC(=O)c1ccc(Cl)cc1NC(=O)Nc1nnc(N(C)C2CCCCC2)s1`, the survival is 81% (inactive).

Turning to `Cc1cc(C)nc(SC2=CS(=O)(=O)c3ccccc32)n1`, the survival was 88% (inactive).

Turning to `COc1ccccc1NC(=O)C1=C(C)Nc2ncnn2C1c1ccccn1` (configuration not stated), the survival is 52% (inactive).

(Values after PubChem BioAssay AID463173 (ICCB-Longwood Screening Facility, Harvard Medical School, 2010).)
